NPR1 antag: antagonists of human natriuretic peptide receptor Npr1 | P16066 | HEK293 hNpr1 GloSensor cGMP, ANP-stimulated luminescence | Potency, µM (series often up to 46.3 µM), for the others: at the highest dose activity change, negative = inhibition, usual class: inhibitors | actives 1.6% (n = 76,000); note: % is set by controls: 0 for no effect and ±100 for the full control effect; nearly all actives have a fitted effect of over 60% in size
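Compound pre-incubated 30 min at room temperature on GloSensor-loaded HEK293 cells stably carrying hNpr1 and the pGS-40F cGMP biosensor. Stimulation uses hNppA at 0.1 nM final; luminescence is taken at baseline and 20 min post-agonist.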
3T3 cytotox: cytotoxic compounds in NIH 3T3 cells; NIH 3T3 viability, CellTiter-Glo ATP luminescence, 48-72 h; Potency, µM (highest dose often 96.7 µM), inactives show top-dose activity change, negative = cytotoxicity, usual class: inhibitors; actives 4.3% (n = 94,000); active = well fitted curve in the direction sought with a large enough effect; inconclusive = small, poorly fitted or top-dose-only effect, or another doubt; inactive = no such curve, though single readings can be large; an effect the other way counts as inactive or inconclusive; note: % is set by controls: 0 for no effect and ±100 for the full control effect; nearly all actives have a fitted effect of over 55% in size
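Viability of NIH 3T3 cells after 48 or 72 hr compound treatment at 37 °C was assessed by CellTiter-Glo, with luminescence imaged following a 10 min room-temperature step.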
HEK cytotox: cytotoxic compounds in HEK 293 cells | HEK 293 viability, ATP luminescence (CellTiter-Glo), 48-72 h | actives 6.6% (n = 94,000) | Potency, µM (titrated, usually from 115 µM), without a hit: top-dose activity change, negative = cytotoxicity, usual class: inhibitors; active = well fitted curve in the direction sought with a large enough effect; inconclusive = small, poorly fitted or top-dose-only effect, or another doubt; inactive = no such curve, though single readings can be large; an effect the other way counts as inactive or inconclusive; note: % is set by controls: 0 for no effect and ±100 for the full control effect; nearly all actives have a fitted effect of over 60% in size
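Luminescence from cellular ATP, measured with CellTiter-Glo, indicates HEK 293 viability. Cells plated at 250 cells/well are treated with compound for 48 or 72 hr at 37 degree Celsius before reagent addition.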
Luciferase inh: blocks purified firefly luciferase enzyme activity; P08659; purified P. pyralis luciferase, luminescence, biochemical; Potency, µM (highest dose often 115 µM), usual class: inhibitors; actives 2.5% (n = 76,000); AID 1347043; active = well fitted curve in the direction sought with a large enough effect; inconclusive = small, poorly fitted or top-dose-only effect, or another doubt; inactive = no such curve, though single readings can be large; an effect the other way counts as inactive or inconclusive; note: % is set by controls: 0 for no effect and ±100 for the full control effect; nearly all actives have a fitted effect of over 65% in size
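Luminescence read by CCD imaging after purified firefly luciferase (10nM final) was added to substrate buffer holding 10uM D-luciferin and 10uM ATP, pH 7.5, pre-dosed with compound.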
NPR1 antag cnf: confirmation of human Npr1 natriuretic peptide receptor antagonists; shares compounds with NPR1 antag; HEK293 hNpr1 cGMP GloSensor luminescence, ANP-stimulated; actives 76% (n = 1,400); Potency, µM (series often up to 57.6 µM), without a hit: top-dose activity change, negative = inhibition, actives largely listed as inhibitors; AID 1347044; note: nearly all actives have a fitted effect of over 70% in size
Npr2 selectivity: selectivity test of Npr1 antagonists against human Npr2; shares compounds with NPR1 antag; HEK293 hNpr2 GloSensor cGMP luminescence, CNP-stimulated; Potency, µM (titrated, usually from 57.6 µM), inactives show top-dose activity change, negative = inhibition, most hits filed as inhibitors; actives 67% (n = 1,400); note: nearly all actives have a fitted effect of over 70% in size
Target sequence (P20594 whole entry, looked up): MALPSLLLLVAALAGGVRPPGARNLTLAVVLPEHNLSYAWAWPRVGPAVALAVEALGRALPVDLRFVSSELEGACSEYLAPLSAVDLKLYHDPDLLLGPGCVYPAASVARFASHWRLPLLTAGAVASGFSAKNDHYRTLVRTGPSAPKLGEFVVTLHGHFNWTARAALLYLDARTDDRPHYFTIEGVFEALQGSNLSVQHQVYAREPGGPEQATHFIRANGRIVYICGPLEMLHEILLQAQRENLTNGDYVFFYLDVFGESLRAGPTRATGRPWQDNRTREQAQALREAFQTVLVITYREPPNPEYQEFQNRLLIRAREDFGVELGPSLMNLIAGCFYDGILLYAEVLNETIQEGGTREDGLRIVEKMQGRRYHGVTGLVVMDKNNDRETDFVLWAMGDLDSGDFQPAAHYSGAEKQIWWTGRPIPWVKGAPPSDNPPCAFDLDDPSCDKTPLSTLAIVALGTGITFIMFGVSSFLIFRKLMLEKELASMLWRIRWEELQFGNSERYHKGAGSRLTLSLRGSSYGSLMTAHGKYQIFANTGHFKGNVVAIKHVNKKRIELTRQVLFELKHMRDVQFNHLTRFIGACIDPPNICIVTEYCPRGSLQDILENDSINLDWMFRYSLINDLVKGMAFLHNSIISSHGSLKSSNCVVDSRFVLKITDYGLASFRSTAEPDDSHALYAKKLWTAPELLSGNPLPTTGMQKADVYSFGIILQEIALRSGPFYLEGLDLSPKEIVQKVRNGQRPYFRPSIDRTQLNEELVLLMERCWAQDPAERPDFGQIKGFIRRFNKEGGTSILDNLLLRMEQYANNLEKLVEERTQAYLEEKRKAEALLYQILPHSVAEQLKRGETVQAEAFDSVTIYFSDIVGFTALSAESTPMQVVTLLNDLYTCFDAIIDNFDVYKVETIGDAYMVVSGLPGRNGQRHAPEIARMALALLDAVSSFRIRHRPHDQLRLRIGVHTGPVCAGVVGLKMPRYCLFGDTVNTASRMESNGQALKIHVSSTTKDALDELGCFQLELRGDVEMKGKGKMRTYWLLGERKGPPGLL
FLuc inh counter: counter-screen for Npr1 antagonists: firefly luciferase inhibitors. actives 0.7% (n = 1,400). purified FLuc enzyme, luminescence, Km substrate. AID 1347047. shares compounds with NPR1 antag. Potency, µM (series often up to 57.6 µM), for the others: top-dose activity change, negative = inhibition, usual class: inhibitors; active = well fitted curve in the direction sought with a large enough effect; inconclusive = small, poorly fitted or top-dose-only effect, or another doubt; inactive = no such curve, though single readings can be large; an effect the other way counts as inactive or inconclusive; note: 0% is about no effect
GloSensor cGMP: reduces cGMP signal in GloSensor control cells | actives 69% (n = 1,400) | shares compounds with NPR1 antag | Potency, µM (titrated, usually from 57.6 µM), without a hit: at the highest dose activity change, negative = inhibition, hits mostly inhibitors | AID 1347051 | HEK293 GloSensor cGMP, SNP-stimulated, luminescence; note: % is set by controls: 0 for no effect and ±100 for the full control effect; nearly all actives have a fitted effect of over 70% in size
* = called active by the depositor; [ ] = dose if it differs, or a comment. In the library only some 11% were active in any assay of this set; here they are far more common. Unless noted, calls come from the whole dose curve. Potency is the fitted concentration of half-maximal effect.

For O=C(NCc1cccc(-c2ccccc2)c1)C1CC(=O)N(C2CC2)C1 (stereo not given) the results were NPR1 antag 0%, 3T3 cytotox -36%, HEK cytotox -33% and Luciferase inh inactive.
`COc1ccc(CN2CCc3nc(C(=O)Nc4ccc(Cl)cc4)oc3CC2)cc1OC` gave NPR1 antag 6.3µM*, 3T3 cytotox inconclusive, HEK cytotox inconclusive, Luciferase inh inactive, NPR1 antag cnf 9.7µM*, Npr2 selectivity 11µM*, FLuc inh counter 0% and GloSensor cGMP 7.7µM*.
`Cc1noc(C)c1[S+](=O)([O-])N1CCc2nc(C(C)C)nc(-c3ccc(O)cc3)c2C1` gave NPR1 antag -4%, 3T3 cytotox inconclusive, HEK cytotox inconclusive, Luciferase inh inactive, NPR1 antag cnf -24%, Npr2 selectivity inconclusive, FLuc inh counter 1%[86.2 µM] and GloSensor cGMP 8%.
For COc1ccccc1-c1cccc(C(=O)N2CCC[C@H]2C(=O)NC(C)C)c1 the results were 3T3 cytotox -31% and HEK cytotox -4%.
CC1=C(C(=O)OC(C)C)C(c2ccc(C)cc2C)N2C(CC(=O)N3CCCC3)=CSC2=N1 (stereo not given) was read as NPR1 antag inconclusive, 3T3 cytotox inconclusive, HEK cytotox inconclusive, Luciferase inh inactive, NPR1 antag cnf inconclusive, Npr2 selectivity inconclusive, FLuc inh counter -8% and GloSensor cGMP inconclusive.
For CC(C)c1nncn1C1CCN(S(=O)(=O)c2cccc(Cl)c2)CC1 the results were NPR1 antag inconclusive, 3T3 cytotox -24%, HEK cytotox -21%, Luciferase inh inactive, NPR1 antag cnf inconclusive, Npr2 selectivity inconclusive, FLuc inh counter 0% and GloSensor cGMP 24µM*.
`O=C1N[C@H](CC(=O)N2CCN(c3ccc(C(F)(F)F)cn3)CC2)C(=O)Nc2ccccc21` gave NPR1 antag inconclusive, 3T3 cytotox -15%, HEK cytotox inconclusive, Luciferase inh inactive, NPR1 antag cnf inconclusive, Npr2 selectivity inconclusive, FLuc inh counter -1% and GloSensor cGMP inconclusive.
COC(=O)CNC(=O)C1CCN(c2nccc(Nc3ccc(C)cc3)n2)CC1 was read as 3T3 cytotox -14% and HEK cytotox inactive.
For Cc1ccc(CNC(=O)C2CCN(c3cc(C(F)(F)F)ncn3)CC2)cc1 the results were NPR1 antag 13µM*, 3T3 cytotox -24%, HEK cytotox inconclusive, Luciferase inh inactive, NPR1 antag cnf 24µM*, Npr2 selectivity 22µM*, FLuc inh counter 2% and GloSensor cGMP 19µM*.
COc1ccc(C(=O)Nc2nc3c(s2)C[C@@H]2[C@](C)(CO)[C@H](O)CC[C@@]2(C)[C@@H]3CC(=O)NCc2ccccc2)cc1 was read as NPR1 antag -20%, 3T3 cytotox inconclusive, HEK cytotox -16% and Luciferase inh inactive.
`Cn1nc(N2CCC(NS(=O)(=O)c3ccccc3F)CC2)ccc1=O` gave 3T3 cytotox -29% and HEK cytotox -17%.
Screening COc1ccc(Nc2ccnc(N3CCCC(C(=O)N4CCN(C)CC4)C3)n2)cc1 (stereo not given) returned 3T3 cytotox -26% and HEK cytotox inconclusive.
O=C(Oc1ccccc1)N1CCC(Oc2cnc3c(ccn3-c3cncnc3)c2)CC1 was read as NPR1 antag 35µM*, 3T3 cytotox inconclusive, HEK cytotox 56µM*, Luciferase inh inactive, NPR1 antag cnf 40µM*, Npr2 selectivity 40µM*, FLuc inh counter 4%[86.2 µM] and GloSensor cGMP 40µM*.
`Cc1ccc(CNC(=O)C2CCN(C(=O)c3nnn4c3COC(c3ccc(C)cc3)C4)CC2)cc1` (stereo not given) gave NPR1 antag -1%, 3T3 cytotox 2%, HEK cytotox 1% and Luciferase inh inactive.
COc1ccc(-n2cc(CN3CCCC(CO)C3)c(-c3cccc(F)c3)n2)cc1 (stereo not given) was read as NPR1 antag 2%, 3T3 cytotox inconclusive, HEK cytotox inconclusive and Luciferase inh inconclusive.
`CCN(CCOC)Cc1cn(-c2ccc(F)cc2F)nc1-c1ccccc1C` gave NPR1 antag -1%, 3T3 cytotox -16%, HEK cytotox inconclusive and Luciferase inh inactive.
Fc1cccc(CN2CCC(Oc3ccc(-c4noc(C5CC5)n4)cc3)C2)c1 (stereo not given) was read as NPR1 antag 20µM*, 3T3 cytotox inconclusive, HEK cytotox inconclusive, Luciferase inh inactive, NPR1 antag cnf 27µM*, Npr2 selectivity inconclusive, FLuc inh counter 0% and GloSensor cGMP inconclusive.
Screening COC(=O)N1CCC[C@@H]1C(=O)N1CCCC(c2nc3ccncc3[nH]2)C1 (stereo not given in full) returned 3T3 cytotox inactive and HEK cytotox inactive.
`O=C1Nc2ccccc2CC12CN(Cc1ccc(F)c(F)c1F)C2` gave 3T3 cytotox -23% and HEK cytotox inconclusive.
Screening COc1ccc(C)cc1C(=O)N1CCc2onc(-c3ccccc3F)c2C1 returned NPR1 antag 14µM*, 3T3 cytotox -29%, HEK cytotox 28µM*, Luciferase inh inactive, NPR1 antag cnf 24µM*, Npr2 selectivity 22µM*, FLuc inh counter -1% and GloSensor cGMP 22µM*.
Screening O=C([C@@H]1C[C@H](c2ccc(F)cc2)N(Cc2ccccc2Cl)C1)N1CCN(CCO)CC1 returned NPR1 antag -16%, 3T3 cytotox inconclusive, HEK cytotox inconclusive and Luciferase inh inactive.
Screening CC(C)c1noc(-c2cn(C3CCN(C(=O)c4ccc(F)cc4Cl)C3)nn2)n1 (stereo not given) returned NPR1 antag inconclusive, 3T3 cytotox inconclusive, HEK cytotox inconclusive, Luciferase inh inactive, NPR1 antag cnf 15µM*, Npr2 selectivity 15µM*, FLuc inh counter 3% and GloSensor cGMP 14µM*.
